# ChEMBL document CHEMBL3433997, “St. Jude Leishmania screening dataset” (2016)
# Biological target: Glucose transporter (Leishmania mexicana) (UniProt O61059)
# Experiment: ST_JUDE_LEISH: Cytotoxicity at 2uM final concentration against transgenic Leishmania Mexicana promastigotes LmGT2 that are glucose transport deficient and complemented with the L. Mexicana glucose transporter 2. Activity is measured by DNA content using SYBR green in vitro
# Assay type: functional
row,SMILES,inhibition [%]
1,CC(Cc1ccc(COc2ccc(CC(CO)NCCc3cccc(Cl)c3)cc2)cc1)NCCc1cccc(Cl)c1 (stereo not given),69.3
2,CCN(CC)CCCn1c(N)c(-c2nc3ccccc3[nH]2)c2nc(C#N)c(C#N)nc21,4.63
3,COc1ccccc1N1CCN(CCCCNC(=O)c2ccc(NC(=O)c3ccc(C(F)(F)F)cc3)cc2)CC1,-0.69
4,CC(C)COc1ccc(Cl)cc1Cc1ccc(-c2nc3cc(CCN(C)C)ccc3[nH]2)o1,3.29
5,Oc1cccc(CCNCCCCCCNCCc2ccc(Cl)cc2)c1,2.3
6,C=CCn1c(Sc2ccc(C#N)c([N+](=O)[O-])c2)nnc1-c1cc(OC)cc(OC)c1,10.9
7,CN(C)CCOc1ccc(-c2cc(-c3ccncc3)c(-c3ccc(Cl)c(O)c3)[nH]2)cc1,1.4
8,CN1C(C)(C)CC(NC(=O)c2ccc(-c3nc4cc(Cl)ccc4[nH]3)cc2)CC1(C)C,2.7
9,CC(C)COc1ccc2ccccc2c1CNCCCCCCNCc1c(OCC(C)C)ccc2ccccc12,27.7
10,NC(=O)c1ccsc1NC(=O)CNC(c1ccccc1)c1ccccc1,1.15
11,CC(C)c1nc2c(N)nc(N)nc2nc1N,1.01
12,CC(=NNC(N)=O)C1=C(O)C(c2ccccc2)N(C2CCCCC2)C1=O (stereo not given),-0.27
13,N#Cc1cccc(CN2CCCN(Cc3ccc(C(=O)Nc4ccc(Cl)cc4)cc3)CC2)c1,-0.06
14,O=C(Nc1cccc(-c2ccc(-c3nc4ccccc4[nH]3)cc2)c1)c1cccnc1,-0.92
15,Cc1[nH]cnc1Cc1ccc2c(c1O)c1ccccc1n2C,-0.18
16,CCCc1cc(NC2CCN(C)CC2)nc(Nc2cccc(OC)c2)n1,6.84
17,Cc1cc(NS(=O)(=O)c2cccc(C(C)N3CCC(N4CCCC4)CC3)c2)ccc1C(C)C (stereo not given),1.55
18,CN(CCC(CCN1CCC(c2c[nH]c3ccccc23)CC1)c1ccccc1)C(=O)Nc1ccc(Cl)c(Cl)c1 (stereo not given),0.72
19,CCc1sc(N2CCN(C)CC2)nc1C(=O)Nc1ccc(F)cc1C(F)(F)F,-0.43
20,c1ccc2c(CNCCCN3CCN(CCCNCc4c5ccccc5cc5ccccc45)CC3)c3ccccc3cc2c1,0.34

row,SMILES,inhibition [%]
1,O=C(CCc1nc2c(cnn2-c2ccccc2)c(=O)[nH]1)NC1CCSc2ccccc21 (stereo not given),-2.08
2,COc1ccc(CN2CCC(CNC(C)c3cccc4ccccc34)CC2)cc1 (stereo not given),5.96
3,CCNc1cc(C(=O)N[C@@H](Cc2ccccc2)[C@H](O)CNC(C)(C)CCCC(C)C)cc(N2CCCCS2(=O)=O)c1,-0.83
4,O=C(Nc1ccc(Cl)cc1)Nc1ccc(-c2cccc(-c3nc4ccccc4[nH]3)c2)cc1,-1.97
5,Oc1ccc(C2CNCCc3c2cc(O)c(OCc2ccccc2)c3Cl)cc1 (stereo not given),2.54
6,Nc1ncc(-c2ccsc2)cc1-c1nc2ccccc2[nH]1,2.5
7,Cc1nc(-c2cccc(Nc3ccnc4cc(-c5nccs5)ccc34)c2)no1,2.74
8,O=C(Nc1ccc2c(c1)CCC2)c1ccc(N2CCN(c3ccncc3)CC2)cn1,14.7
9,Cc1cc(C(=O)Nc2ccc3c(c2)CCN3C2CCN(Cc3cccc(F)c3F)C2)no1 (stereo not given),0.24
10,c1ccc2c(CNc3nc(NCC4CCCCC4)nc4[nH]cnc34)cccc2c1,2.36
11,CCCCCCCCn1c2c(c(=N)c3c1CCC3)CCCC2,92.6
12,Cc1[nH]c(C)c(-c2ccc(-c3cc(C(F)(F)F)cc(C(F)(F)F)c3)nc2)c(=O)c1Br,5.42
13,CCc1sc(N2CCC(C)CC2)nc1C(=O)Nc1ccc(F)cc1C(F)(F)F,0.26
14,OC(CNCc1ccccc1OCc1ccccc1)c1cccc(Cl)c1 (stereo not given),5.2
15,CN(C)C=Nc1ccc(OCCCCCCOc2ccc(N=CN(C)C)cc2)cc1,2.37
16,O=C(Nc1ccc(-c2cccc(-c3nc4cc(C(F)(F)F)ccc4[nH]3)c2)cc1)c1cccnc1,-1.11
17,O=C(Nc1cc(Oc2ccc(O)cc2)cc([N+](=O)[O-])c1)c1cc(-c2ccc(F)cc2)no1,1.6
18,COc1cc(OC)cc(C(=O)Nc2nc(-c3ccc(NC(=O)c4ccccc4)cc3)cs2)c1,5.46
19,N#CCCN1CCN(Cc2cccc(-c3ccc(-c4nc5cc(F)ccc5[nH]4)cc3)c2)CC1,3.71
20,CCN1CCN(Cc2ccc3nc(-c4cc(C)n(Cc5cc(Cl)ccc5OCc5ccccc5)n4)[nH]c3c2)CC1,-0.3
